The text below walks through data of PubChem BioAssay AID1851 (National Center for Advancing Translational Sciences (NCATS), 2009).

Out of some 16,000 compounds screened, about 5,100 (32%) were called active. About 25% were inconclusive and are not listed. Some of the results follow. Values without a mark were called inactive. Calls follow the shape of the dose curve; as a rule, active = well fitted curve in the direction sought with a large enough effect; inconclusive = small, poorly fitted or top-dose-only effect, or effect the other way; inactive = no such curve, though single readings can be large or run the other way.
% is scaled to controls: 0 for no effect and ±100 for the full control effect.

The target in this experiment is Cytochrome P450 3A4 (Homo sapiens) (UniProt P08684). Briefly: Cytochrome panel assay with activity outcomes. Particulars: recombinant CYP, pro-luciferin dealkylation, luminescence, p450-cyp3a4; series mostly up to 57.1 µM.
Cytochrome P450 3A4 (Homo sapiens), sequence (P08684 whole entry, looked up): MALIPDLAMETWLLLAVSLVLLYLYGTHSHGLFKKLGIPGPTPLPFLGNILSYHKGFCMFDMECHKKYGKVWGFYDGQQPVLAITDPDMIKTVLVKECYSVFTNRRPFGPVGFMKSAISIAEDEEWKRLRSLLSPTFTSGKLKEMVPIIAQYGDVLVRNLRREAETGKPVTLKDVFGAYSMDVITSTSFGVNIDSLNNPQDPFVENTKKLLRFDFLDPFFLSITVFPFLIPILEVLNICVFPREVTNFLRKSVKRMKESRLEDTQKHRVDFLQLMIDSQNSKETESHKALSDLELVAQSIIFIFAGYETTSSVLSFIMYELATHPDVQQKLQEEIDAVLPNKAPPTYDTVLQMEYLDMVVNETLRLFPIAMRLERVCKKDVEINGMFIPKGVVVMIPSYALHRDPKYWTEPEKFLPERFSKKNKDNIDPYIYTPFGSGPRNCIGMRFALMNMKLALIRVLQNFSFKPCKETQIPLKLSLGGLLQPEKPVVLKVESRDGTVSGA
Consider `COc1ccc2c(c1)c(CC(=O)OCC(=O)O)c(C)n2C(=O)c1ccc(Cl)cc1`, for which the activity, negative = inhibition is -11.9% [at 25.6 µM]. `Cc1ccccc1CS(=O)(=O)CCC(=O)NCCCN1CCN(c2ccccc2F)CC1`: the AC50 is 11.2 µM (active). For `CCn1c(SCc2nc3ccccc3[nH]2)nnc1-c1ccc(OC)cc1`, the AC50 is 3.16 µM (active).

Consider `COc1cccc(Cn2c(=O)c(CCc3ccccc3)nc3cnc(N4CCNCC4)nc32)c1`, for which the AC50 is 15.8 µM (active). As for `CCCC(=O)Nc1ccc2nc(SCC(=O)Nc3ccc(N4CCOCC4)c(Cl)c3)sc2c1`, the AC50 is 1.41 µM (active). Consider `CC(C)(C)c1ccccc1OCCN1CCCC1`, for which the AC50 entry was “inactive”. The same measure, in the same setting: with `CN1CCN(c2ncc3nc(-c4cc(F)cc(F)c4)c(=O)n(C)c3n2)CC1` the entry was “inactive”. In the case of `CCCC1C(=O)N(c2ccccc2)C1c1ccccc1` (stereo unspecified), the activity, negative = inhibition is 1.96% [at 2.29 µM]. As to `COc1ccccc1NC(=O)COC(=O)c1ccc(S(=O)(=O)NCc2ccco2)cc1`, the AC50 was 28.2 µM (active). In the case of `Cc1cc(N2CCOCC2)ccc1/C=C1\SC(=O)N(C(C)C)C1=O`, the AC50 entry is “inactive”. In the case of `CCOc1ccc(NC(=O)N(C2CCCCC2)C(C)c2ccncc2)cc1` (stereo unspecified), the AC50 is 15.8 µM (active). As to `C=CCSc1nnc(NC(=O)COc2ccc3ccccc3c2)s1`, the AC50 result is “inactive”. In the case of `O=C1C2[C@@H](c3ccccc3)N[C@@H](c3ccccc3)C1[C@H](c1ccccc1)N[C@H]2c1ccccc1`, the activity, negative = inhibition was 5.64% [at 11.4 µM]. On to `COc1ccc(-n2c(=O)c(-c3cccc(F)c3)nc3cncnc32)cc1`, for which the AC50 was 20 µM (active). `CN(C)[C@H]1C(=O)C(C(=O)NCN2CCCC2)=C(O)[C@]2(O)C(=O)C3=C(O)c4c(O)cccc4[C@](C)(O)[C@H]3C[C@H]12`: the activity, negative = inhibition is -6.5% [at 11.4 µM].

Take `CCCS(=O)(=O)N1CCCC(C(=O)NCCN(C)Cc2ccccc2)C1` (stereo unspecified): the activity, negative = inhibition is 12.8% [at 2.29 µM]. For `Cc1ccc(CSc2nnc(C(F)(F)F)n2Cc2ccc(F)cc2)cc1`, the AC50 was 3.16 µM (active).

In the case of `COc1cccc(-c2nccc(NCc3cccs3)n2)c1`, the AC50 is 5.01 µM (active).

As for `O=C(O)c1nnsc1-c1csnn1`, the activity, negative = inhibition was -19.7% [at 11.4 µM]. `CCOC(=O)c1c(C)nc2c(c1-c1ccccc1)C(=O)CC(C)(C)C2`: the AC50 result is “inactive”. For `Cn1c(=O)c2c(nc(NCCNc3nc4c(c(=O)n(C)c(=O)n4C)n3C)n2C)n(C)c1=O`, the activity, negative = inhibition is 8.34% [at 11.4 µM]. Turning to `COc1ncc2nc(-c3cccs3)c(=O)n(Cc3ccc(F)cc3)c2n1`, the half-maximal activity concentration (AC50) is 3.16 µM (active). As for `C=CC[C@@H]1C=C[C@H](O/N=C2\c3cc(OC)ccc3O[C@H](c3cccc(OC)c3)[C@H]2O)[C@H](CO)O1`, the activity, negative = inhibition was -80.3% [at 11.4 µM]. On to `N=C(N)N1CCc2ccccc2C1`, for which the activity, negative = inhibition was -3.56% [at 25.6 µM]. In the case of `COc1ccc(CNC(=O)c2cnc(C)cn2)cc1`, the AC50 was 2 µM (active). For `COc1ccc(N(CC(=O)NN=C2CCCC2)S(=O)(=O)c2ccccc2)cc1`, the AC50 is 2.82 µM (active). Same read-out and setting: with `CC(=O)c1cn(CC(=O)Nc2c(C)cccc2C)c2ccccc12` the figure was 11.2 µM (active).

For `O=C(c1ccc2nc3ccc(Cl)cc3c(=O)n2c1)N1CCOCC1`, the AC50 entry is “inactive”. `O=C(O)/C=C\c1ccc(O)c(O)c1`: the AC50 result is “inactive”. On the same count and under the same terms, for `O=C(Nc1cccc(F)c1)N1CCCC2(CCNCC2)C1` the value was 15.8 µM (active); for `COCCn1c(=O)c(-c2cccs2)nc2cnc(Oc3ccc(OC)cc3)nc21`, 0.794 µM (active); for `CC(=O)Nc1ccc(NC(=O)C2CCN(S(=O)(=O)c3cccc4nonc34)CC2)cc1`, “inactive”.

For `O=C(/C(=C/c1ccc(Cl)cc1)c1nc2ccccc2[nH]1)c1ccccc1`, the AC50 was 3.55 µM (active).

On to `N#CCSc1nc2ccc(N3CCCCC3)cc2c(=O)n1Cc1ccccc1`, for which the AC50 (usually the midpoint of the concentration-response curve, whichever way the signal moves) is 7.08 µM (active). As for `Cc1cc(NC(=O)COC(=O)c2ccc(S(=O)(=O)N3CCCc4ccccc43)cc2)no1`, the AC50 was 0.891 µM (active). For `Cn1cnc([N+](=O)[O-])c1Sc1nc(N)nc2c1ncn2[C@H]1C[C@H](O)[C@@H](CO)O1`, the activity, negative = inhibition is -4.33% [at 11.4 µM]. For `CN(C)S(=O)(=O)Oc1cccc(C(=O)Nc2ccc(Cl)c(Cl)c2)c1`, the AC50 is 25.1 µM (active). As for `Cc1cc2nc([C@H](C)C(=O)c3ccc(Cl)cc3)c(=O)[nH]c2cc1C`, the activity, negative = inhibition is -25.9% [at 11.4 µM]. For `Cc1cc(C)n(C(=O)c2cc3ccccc3c(=O)o2)n1`, the AC50 result was “inactive”. For the compound `COc1ccc(C2(CNC(=O)/C=C/c3ccco3)CCCC2)cc1OC`, the AC50 was 3.55 µM (active).

On to `C[C@@H]1O[C@H](O[C@@H]2[C@@H](Oc3cc(O)c4c(c3)O[C@H](c3ccc(O)cc3)CC4=O)O[C@@H](CO)[C@@H](O)[C@H]2O)[C@@H](O)[C@H](O)[C@@H]1O`, for which the AC50 entry was “inactive”.

With `O=C(O)Cc1nn(Cc2ccc(Br)cc2F)c(=O)c2ccccc12`, the AC50 result was “inactive”. On the same count and under the same terms, for `CS(=O)(=O)N1CCC[C@@]2(CCN(C(c3ccccc3)c3ccccc3)C2)C1` the value was 10 µM (active). The same measure, in the same setting: for `O=C1c2ccccc2C(Cc2ccncc2)(Cc2ccncc2)c2ccccc21` the value was 0.501 µM (active); for `Cn1cccc1C(=O)N1CCC[C@@]2(CCN(c3cccc(-c4ccccc4)c3)C2)C1`, 7.94 µM (active). As for `COc1ccc(Oc2ncc3ncc(=O)n(C[C@H]4CCCO4)c3n2)cc1`, the AC50 was 12.6 µM (active).

As for `CCOC(=O)c1sc(NC(C)=O)nc1-c1ccccc1`, the activity, negative = inhibition is -5.57% [at 2.29 µM]. Take `CCC1CCCCN1Cc1cc(OC)c(O)c([N+](=O)[O-])c1` (stereo unspecified): the AC50 entry was “inactive”. The same measure, in the same setting: for `CCn1nnnc1SCC(=O)c1ccc2c(c1)OCCO2` the value was “inactive”; for `C/C(=N\OC(=O)c1ccccc1F)c1nccs1`, “inactive”. Same read-out and setting: with `CN1CCN(CCCNC(=O)C2CCN(c3nnc(-n4cccc4)s3)CC2)CC1` the entry was “inactive”; with `CCOc1cc2[nH]c(=S)n(CCCC(=O)NCc3ccco3)c(=O)c2cc1OCC`, 3.98 µM (active); with `Cc1cccc(Nc2ccccc2C(=O)OCC(=O)NCc2ccco2)c1C`, 15.8 µM (active). Turning to `CCOC(=S)SCC(=O)O`, the activity, negative = inhibition was -14.7% [at 11.4 µM]. Regarding `CCCc1nnc(NC(=O)Cn2cnc3ccccc3c2=O)s1`, the AC50 entry is “inactive”. As for `Cc1cccc(CNc2ncnc3ccc(-c4ccoc4)cc23)c1`, the AC50 was 3.98 µM (active). The same measure, in the same setting: for `CO[C@H]1COC(=O)[C@H](C)NC(=O)C/C=C\[C@@H](C)[C@@H](NS(=O)(=O)c2ccc(C)cc2)COC(=O)C/C=C\[C@@H]1C` the value was 3.98 µM (active); for `CNc1cc(-c2c(C)noc2C)ncn1`, “inactive”. Same read-out and setting: with `O=C(Oc1ccccc1)N1CCC2(CCCN(c3ncccn3)C2)CC1` the entry was “inactive”; with `O/N=C/c1cc(Cl)ccc1OCc1cccc2ccccc12`, 7.94 µM (active).

With `CCn1cnc2sc(C(=O)N3CCN(c4ccc(OC)cc4)CC3)c(C)c2c1=O`, the AC50 was 12.6 µM (active).
